S2 tox = reduces viability in counter-screen for ATXN expression inhibitors; Potency, µM (highest dose often 56.7 µM), hits mostly cytotoxic; 400,000 compounds, 0.49% hits; AID 651635; S2 cells (HEK-293 line with an ATXN2-luciferase reporter) viability, CellTiter-Fluor protease fluorescence, 24 h; also: nearly all actives have a fitted effect of over 40% in size
Nrf2 inh = blocks Nrf2 signaling; A549 ARE-Fluc reporter, luciferase luminescence, 18-24 h; Potency, µM (series often up to 46 µM), for inactives: at the highest dose activity change, negative = inhibition, most hits filed as inhibitors; 360,000 compounds, 2.1% hits; also: % is scaled to controls: 0 for no effect and ±100 for the full control effect; nearly all actives have a fitted effect of over 60% in size
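Two sequential reads on A549 ARE_Fluc cells exposed to compound for 18-24 h: a CellTiter-Fluor fluorescence read for viability, then a luciferase luminescence read for Nrf2/ARE activity.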
HepG2 viability = HepG2 cytotoxicity, counter-screen for TGF-b inhibitors. 410,000 compounds, 0.76% hits. HepG2 CAGA-GFP viability, ATP luminescence, 18 h. Potency, µM (titrated, usually from 46.1 µM), inactives show top-dose activity change, negative = cytotoxicity, most hits filed as cytotoxic
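HepG2 CAGA-GFP cells (1000/well, DMEM with 1% FBS) received compound, then TGF-beta at 500 pg/mL final, and were incubated 18 hours at 37 degrees C. Viability was read by CellTiter-Glo luminescence. Media-only wells were set as complete cell-killing and DMSO as no toxicity.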
ATXN2 expr inh = reduces ATXN2 reporter expression in HEK-293 cells; HEK-293 ATXN2-luciferase reporter, luminescence, 24 h; Potency, µM (top dose mostly 57 µM), for inactives: at the top dose activity change, negative = inhibition, usual class: inhibitors; 360,000 compounds, 0.72% hits; AID 1745845; also: % is scaled to controls: 0 for no effect and ±100 for the full control effect; nearly all actives have a fitted effect of over 55% in size
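ATXN2-luciferase reporter cells (luciferase flanked by upstream and downstream ATXN2 gene portions) were treated 24 h at 37 °C with compounds at up to 57 uM. SteadyGlo luminescence gave expression; GF-AFC fluorescence gave viability.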
A549 viability = kills or reduces viability of A549 cells in Nrf2 counter-screen; A549 ARE-Fluc cells, CellTiter-Fluor viability, 18-24 h; Potency, µM (titrated, usually from 46 µM), inactives show at the highest dose activity change, negative = cytotoxicity, actives largely listed as inhibitors; 390,000 compounds, 0.16% hits; also: % is scaled to controls: 0 for no effect and ±100 for the full control effect
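Cytotoxicity counterscreen: CellTiter-Fluor fluorescence was measured in A549 ARE_Fluc cells after 18-24 h of compound exposure in a concentration series. The subsequent BugLite luminescent read reports ARE-luciferase activity.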
TGFb inhibitor = blocks TGF-b signaling; HepG2 CAGA-GFP TGF-b/SMAD3 reporter, GFP fluorescence, 18 h; TGF-beta stimulated, 500 pg/mL final; Potency, µM (series often up to 46.1 µM), without a hit: at the top dose activity, negative = inhibition, hits mostly inhibitors; 410,000 compounds, 1.2% hits; also: % is scaled to controls: 0 for no effect and ±100 for the full control effect; nearly all actives have a fitted effect of over 65% in size
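First, reporter cells (HEPG2 CAGA-GFP) rested 2 h at 37 degrees C. Next, compounds were pinned in and TGF-beta added to 500 pg/mL final. After 18 h, GFP was imaged per cell and summed per well.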
Starred values were filed as active, the others as inactive; i = inactive; ? = inconclusive; nt = no result shown; [ ] = dose if it differs, or a comment. Rows were chosen to be rich in hits. Some 3.8% of all compounds tested hit in one or more screens of this group. Calls follow the shape of the dose curve; as a rule, active = well fitted curve in the direction sought with a large enough effect; inconclusive = small, poorly fitted or top-dose-only effect, or another doubt; inactive = no such curve, though single readings can be large; an effect the other way counts as inactive or inconclusive. Potency is read from the fitted curve at half-maximal effect.

SMILES	S2 tox	Nrf2 inh	HepG2 viability	ATXN2 expr inh	A549 viability	TGFb inhibitor
COc1cc(/C=C2\SC(=S)N(CCC(=O)Nc3cccc(O)c3)C2=O)cc(OC)c1OC	?	-3%	-36%	-25%	-11%	13µM*
Cc1cccc(NC(=O)CSc2nc(COc3ccccc3)nc3ccccc23)c1C	i	26µM*	-1%	-25%	?	2%
COc1ccccc1N(Cc1ccccc1)S(=O)(=O)c1cccc(C(=O)NC2CC(C)(C)NC(C)(C)C2)c1	?	18%	13µM*	?	-20%	-15%
Clc1ccc2[nH]cc(-c3nnnn3-c3ccccc3)c2c1	i	18%	-12%	-14%	-7%	?
CCOC(=O)c1ccc(NC(=O)Nc2c[nH]c(=O)[nH]c2=O)cc1	i	?	3.2µM*	4%	26%	12%
CCN(C(=O)c1ccc(S(=O)(=O)N(C)C)cc1)C(C)C(=O)Nc1ccc(C)cc1 (stereo not drawn)	i	?	-3%	-1%	3%	-14%
O=C(c1ccccn1)N1CCN(c2ccc(C(F)(F)F)cn2)CC1	i	?	-30%	-10%	-3%	-2%
O=C(NCc1ccc(Cl)cc1)c1n[nH]c([N+](=O)[O-])c1Cl	i	12%	-6%	nt	-8%	-9%
Cc1n[nH]c(C)c1S(=O)(=O)N(CC(=O)NCc1ccccc1Cl)c1ccc(C(C)C)cc1	32µM*	?	-76%	?	-4%	?
COCCn1nnnc1C(c1ccc(OC)c(OC)c1)N1CCN(c2nc3ccccc3s2)CC1 (stereo not drawn)	i	9.2µM*	-12%	-25%	10%	-20%
Cc1ccc(-n2nc(C(=O)Nc3ccc(F)cc3Cl)c(=O)n(C)c2=O)cc1	i	nt	14%	-4%	-1%	-4%
CCOCc1cc(CN2CCN(c3cccc(C(F)(F)F)c3)CC2)c(O)c2ncccc12	nt	?	-36%	nt	-2%	2.8µM*
CCOc1cc(CNc2ccc(O)cc2)cc(Br)c1OCc1ccccc1	nt	?	-79%	?	?	?
CCOC(=O)c1cc(S(=O)(=O)N2CCN(c3cc(Cl)ccc3C)CC2)[nH]n1	i	nt	-39%	-18%	6%	?
COc1cccc(-c2cc(C(=O)N3C(C)CCCC3C)no2)c1 (stereo not drawn)	i	nt	-39%	25%	12%	8%
C=CCc1ccccc1OCCSc1nc(-c2ccccc2F)nc2cc(=O)[nH]n12	i	?	-24%	-20%	10%	18µM*
COc1ccc(-c2nnc(NC(=O)c3ccc4c(c3)OCCO4)o2)cc1	i	0%	1%	-25%	-5%	-9%
COc1cc(OC)c(OC)cc1/C=N/Nc1nc2ccccc2[nH]1	i	1%	-3%	nt	-4%	-5%
Cc1ccccc1C(=O)Nc1sc(C)c(C)c1C(=O)c1ccccc1	i	?	-21%	-3%	?	?
Cc1ccc(NC(=O)C2CCCN(c3ncnc4onc(C)c34)C2)cc1Cl (stereo not drawn)	i	13µM*	-31%	9%	?	?
COc1cc(C(C)=O)ccc1OC(=O)N1CCOCC1	i	nt	-11%	nt	nt	-4%
CCOCCCNC(=O)C(NC(=O)c1cnccn1)c1ccc(C)cc1 (stereo not drawn)	i	4%	-2%	1%	4%	-7%
COc1ccc2ccccc2c1CN1CCCC(n2cc(C(=O)N3CCCC3)nn2)C1 (stereo not drawn)	i	nt	nt	nt	nt	nt
COc1ccc2sc(-c3ccccc3OC)c(-c3ccc(OCCN(C)C)cc3)c2c1	nt	5%	16µM*	?	4%	16µM*
CCCCN(C)CCNC(=O)c1ccc(Cn2c(=S)[nH]c3ccc(Br)cc3c2=O)cc1	i	?	-39%	nt	8%	11µM*
COc1ccccc1N1CCN(C(=O)C2CCCN(S(=O)(=O)c3ccc(C)cc3)C2)CC1 (stereo not drawn)	i	?	-48%	-33%	4%	?
CC(=O)/C=C1/C(=O)Nc2ccccc21	?	-27%	-109%	?	-10%	?
